Compounds with a hit are over-represented: about 3.4% of the library has one in this group of screens.
HTT ATP protect: protects HTT-Q103 PC12 cells, measured by ATP | 230,000 compounds, 0.14% hits | Potency, µM (titrated, usually from 56.4 µM), without a hit: cytoprotection (ATP increase), usual class: activators | AID 1471 | PC12 HTT-Q103 induced, cytoprotection, ATP luminescence, 40 h; note: potency is the fitted concentration of half-maximal effect; % of control where 0% means no effect; nearly all actives have a fitted effect of over 45% in size
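Huntington model: PC12 line, ecdysone-inducible HTTQ103 exon1–GFP, tebufenozide 100 nM. Test articles in a dose series. Endpoint luminescence from cellular ATP.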
IMPase Li cell: membrane-permeable IMPase blocker, potentiated with lithium; Potency, µM (top dose mostly 59.4 µM), for inactives: at the highest dose activity, negative = IMPase inhibition, most hits filed as inhibitors; 210,000 compounds, 0.35% hits; CHO-M1 cells, IP1 TR-FRET (IP-One), carbachol + lithium;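 note: IP1 builds up when IMPase is blocked and the TR-FRET signal falls; potency is the fitted concentration of half-maximal effect; plate controls were basal vehicle for no effect and high inhibitor control for full effect; nearly all actives have a fitted effect of over 50% in size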
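Steps: plate 2000 CHO-M1 cells per well and culture 16–30 h; add compound and lithium; incubate 30 min, 37C; add d2-IP1 tracer and Eu cryptate anti-IP1 antibody in lysis buffer; read after 10 min at room temperature.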
HTT aggregate: reduces HttQ103-GFP aggregates in PC12 cells; PC12 HttQ103-GFP aggregates, Acumen cytometry, 40 h; Potency, µM (top dose mostly 46.1 µM), inactives show at the highest dose activity change, negative = inhibition, usual class: inhibitors; 220,000 compounds, 1.1% hits; note: potency is the fitted concentration of half-maximal effect; % is set by controls: 0 for no effect and ±100 for the full control effect; nearly all actives have a fitted effect of over 60% in size
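Quantitative HTS on tebufenozide-induced (100 nM) PC12 cells stably expressing polyQ103 Huntingtin exon 1–GFP. Reduction of bright GFP aggregates, detected by laser scanning cytometry after lysis, identified actives across the titration.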
NPSR antagonist: blocks cAMP signaling of the human neuropeptide S receptor; 220,000 compounds, 1% hits; Q6W5P4; CHO-NPSR cells, cAMP TR-FRET, antagonist mode; Potency, µM (series often up to 38.3 µM), without a hit: at the highest dose activity change, negative = inhibition, usual class: inhibitors; note: potency is the fitted concentration of half-maximal effect; % is set by controls: 0 for no effect and ±100 for the full control effect; nearly all actives have a fitted effect of over 50% in size
Target sequence (Q6W5P4 whole entry, looked up): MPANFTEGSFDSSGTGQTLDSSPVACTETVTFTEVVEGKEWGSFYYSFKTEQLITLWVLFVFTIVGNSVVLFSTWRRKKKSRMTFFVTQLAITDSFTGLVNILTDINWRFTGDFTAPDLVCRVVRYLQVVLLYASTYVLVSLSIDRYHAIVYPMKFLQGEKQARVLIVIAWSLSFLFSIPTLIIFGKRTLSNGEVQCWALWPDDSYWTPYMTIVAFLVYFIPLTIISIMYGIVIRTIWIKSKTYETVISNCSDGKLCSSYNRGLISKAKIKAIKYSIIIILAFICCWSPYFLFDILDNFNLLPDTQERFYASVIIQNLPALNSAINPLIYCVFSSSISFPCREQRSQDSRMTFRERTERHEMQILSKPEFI
PNC inhibitor: blocks assembly of the perinucleolar compartment. PC3M PTB-GFP, PNC prevalence imaging, 16 h; active compounds read low. activity change (PNC), negative = inhibition, % at 10 µM. 140,000 compounds, 3.1% hits. AID 2417;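 active = readout at or below -70, meaning at least 70% loss of cells showing the perinucleolar compartment, a nuclear body marking cancer cells; inconclusive = readout between -30 and a set limit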;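 note: plate controls were DMSO wells for no effect and camptothecin positive control wells for full effect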
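Compounds are pinned in duplicate onto adhered PC3M cells stably expressing GFP-tagged PTB and incubated 16 h at 37 C. Cells are then fixed, nuclei stained with Hoechst, and PNC-positive cells counted.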
IMPase cell inh: membrane-permeable compound that blocks inositol monophosphatase; P97697; inhibition (IP1 accumulation), % at 46.1 µM; 120,000 tested, under 10 active; CHO-M1 cells, IP1 accumulation, HTRF TR-FRET ratio; active = well fitted curve in the direction sought with a large enough effect in the signal ratio, not every such curve was filed as active; inconclusive = small, poorly fitted or top-dose-only effect, or a change in a side signal; inactive = no such curve, though single readings can be large or run the other way; the % refers to the signal ratio;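 note: cells stimulated with carbachol in lithium chloride buffer; plate controls were DMSO basal wells for no effect and reference inhibitor wells for full effect; higher means more IMPase inhibition seen as more IP1 and lower FRET ratio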
Target sequence (P97697 whole entry, looked up): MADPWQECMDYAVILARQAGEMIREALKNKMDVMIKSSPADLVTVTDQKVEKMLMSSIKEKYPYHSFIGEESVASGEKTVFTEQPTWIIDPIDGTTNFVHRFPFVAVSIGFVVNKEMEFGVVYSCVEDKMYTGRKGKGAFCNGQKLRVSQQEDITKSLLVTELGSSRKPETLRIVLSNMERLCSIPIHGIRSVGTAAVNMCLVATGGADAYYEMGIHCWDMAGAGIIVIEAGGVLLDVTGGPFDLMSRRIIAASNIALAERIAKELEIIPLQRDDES
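The IP-One HTRF competitive assay in carbachol-stimulated CHO-M1 cells quantifies cellular IP1. Compounds spanned up to 46 uM final, and activity is expressed as AC50 from concentration-response fits of the ratio and donor data.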
An asterisk follows results filed as active; ? = inconclusive; . = not tested or not shown; [ ] = dose if it differs, or a comment. Unless noted, calls come from the whole dose curve; as a rule, active = well fitted curve in the direction sought with a large enough effect; inconclusive = small, poorly fitted or top-dose-only effect, or another doubt; inactive = no such curve, though single readings can be large; an effect the other way counts as inactive or inconclusive.

SMILES	HTT ATP protect	IMPase Li cell	HTT aggregate	NPSR antagonist	PNC inhibitor	IMPase cell inh
C(/CCc1ccccc1)=N\n1cnnc1	5%[10 µM]	3%	0%	2%[46.1 µM]	-100*	-4
COc1ccc(CCN(C)CCC[C@@](C#N)(c2cc(OC)c(OC)c(OC)c2)C(C)C)cc1OC	-6%[1.9 µM]	.	.	.	.	9
Cn1c(=O)[nH]c(=O)c2c1nc(NCCCn1ccnc1)n2Cc1ccccc1	4%[10 µM]	26%[38.3 µM]	13%	-12%[46.1 µM]	-102*	-3
COC(=O)C1CCN(C(=O)C(C)Oc2ccc(Cl)cc2Cl)CC1 (stereo not drawn)	-21%[0.074 µM]	48%[38.3 µM]	-13%	-24%[46.1 µM]	-87*	-1
Cc1ccc(S(=O)(=O)N[C@H](CO)C(=O)O)cc1	1%[10 µM]	-4%	.	.	.	.
O=C(c1ccco1)N1CCN(C(=O)c2cccs2)CC1	-1%	21%[38.3 µM]	10%	-5%[46.1 µM]	25	-1
Cc1nc2ccccc2n1S(=O)(=O)c1ccc(Br)cc1	.	14%	-13%	-22%	-109*	.
O=C(CCn1cnc(-c2ccccc2)c1-c1ccccc1)N/N=C/c1ccccc1O	29%[10 µM]	1%	?	-6%	8	4
N[C@@H](Cc1cc(I)c(Oc2ccc(O)cc2)c(I)c1)C(=O)O	-30%	-2%	.	.	.	.
CCOC(=O)CC1C(=O)NCCN1S(=O)(=O)c1cc(Cl)c(Cl)cc1Cl (stereo not drawn)	1%	-7%[38.3 µM]	4%	-11%[46.1 µM]	-98*	-7
CCC(=O)Nc1cc2c(C)cc(=O)oc2cc1C	-3%	-5%[38.3 µM]	13%[9.22 µM]	-6%[46.1 µM]	-10	8
S=C(Nc1cccc(Cl)c1)N(CCCN1CCCC1)Cc1cccn1Cc1ccc(Cl)cc1	-162%	21%	?	10µM*	.	.
COc1ccc(C(=O)CSc2cc(C)nc3nc(C)nn23)cc1OC	13µM*	-24%[38.3 µM]	.	-19%[46.1 µM]	28	-1
CCCCN(CCCC)c1ncnc2nc[nH]c12	-33%	1%	?	-26%	.	.
CCOc1ccc(NC(=O)Nc2cc3c(cc2N2CCCCC2)n(C)c(=O)n3C)cc1	.	.	.	.	.	18
c1ccc2c(c1)oc1c(Nc3ccc4c(c3)OCO4)ncnc12	-29%	-18%[38.3 µM]	-14%	-9%[46.1 µM]	-9	1
Cc1ccc(C2(c3ccc(C)cc3)CC2C(=O)Nc2ccc([N+](=O)[O-])cc2O)cc1 (stereo not drawn)	-68%	26%[38.3 µM]	7.1µM*	?	-18	6
Cc1cc(C)nc(SCC(=O)N/N=C/c2cc(C)n(-c3ccccc3C)c2C)n1	.	8%	?	-3%	8	.
COC(=O)c1ccc(C)c(NS(=O)(=O)c2ccc(C)c([N+](=O)[O-])c2)c1	-1%	2%[38.3 µM]	18%	-8%[46.1 µM]	13	-8
COC(C(=O)C(O)C(C)O)C1Cc2cc3cc(OC4CC(OC5CC(O)C(O)C(C)O5)C(O)C(C)O4)c(C)c(O)c3c(O)c2C(=O)C1OC1CC(OC2CC(OC3CC(C)(O)C(O)C(C)O3)C(O)C(C)O2)C(O)C(C)O1 (stereo not drawn)	-47%	.	0.22µM*	.	.	.
O=C(COC(=O)CSc1ccc2ccccc2c1)NCc1ccc2c(c1)OCO2	1%[10 µM]	-11%	-4%	1%	2	.
COc1ccc(NC(=S)N(CCCN2CCOCC2)Cc2cn(C)c3ccccc23)cc1	-41%[10 µM]	0%	?	8%	?	4
Cc1cc(C)nc(N/N=C/c2ccco2)n1	1%	27%[38.3 µM]	5%	-7%[46.1 µM]	-110*	-2
Cc1cc(Sc2nc(N)ncc2[N+](=O)[O-])ncn1	-153%	4%	?	-25%	.	.
CCS(=O)(=O)N1CCC(c2nc(-c3ccc(C(F)(F)F)cc3)no2)CC1	-38%	-1%[38.3 µM]	11µM*	1%[46.1 µM]	-4	3
SMILES	HTT ATP protect	IMPase Li cell	HTT aggregate	NPSR antagonist	PNC inhibitor	IMPase cell inh
O=c1cc(C(Cl)(Cl)Cl)oc2c1ccc1ccccc12	-76%	1%[38.3 µM]	7.1µM*	4%[46.1 µM]	?	10
CCOC(=O)c1c(-c2ccc(C)c(C)c2)csc1NC(=O)C1CC=CCC1C(=O)O (stereo not drawn)	-1%	16%[38.3 µM]	-7%	10µM*	34	-3
Cc1ccc(C(=O)N/N=C(\CC(C)C)c2ccccc2)cc1	-29%[10 µM]	3%	-2%	-2%	-105*	.
Cn1nc(OCC(=O)O)cc1C(F)(F)F	-10%[10 µM]	.	-3%[9.22 µM]	-5%	.	.
Cc1[nH]c2ccccc2c1/C=N/NC(=O)CCC(=O)NCc1ccccc1	-22%[10 µM]	-3%	-7%[9.22 µM]	2%	.	.
O=C(CCNC(=O)c1ccccc1Cl)Nc1nnc(C2CC2)s1	9%[10 µM]	13%	5%	16%	.	.
c1ccc(CC2CCN(C3=Nc4cccc5cccc3c45)CC2)cc1	-77%	29%[38.3 µM]	?	10µM*	-2	6
CN(c1cccc(NC(=O)COc2ccccc2)c1)S(C)(=O)=O	-30%[10 µM]	11%[38.3 µM]	?	-9%[46.1 µM]	-111*	-5
COC(=O)C1OC(=O)C2OC23[C@]2(C)C(OC(C)=O)CC4C(C)(C)C(=O)CC[C@]4(C)C2CC[C@@]13C (stereo partly drawn)	.	-2%	.	.	.	.
FC(F)Sc1ccc(NC(=S)NC(c2ccccc2)c2ccccc2)cc1	-132%	15%	13µM*	?	.	.
CC(C)[C@H](NC(=O)Nc1cccc(Br)c1)C(=O)O	-3%[0.074 µM]	-2%	-14%	16%	-91*	.
Cn1c(=O)c2c(nc(NCCO)n2C)n(C)c1=O	13%	18%[38.3 µM]	-21%	-14%[46.1 µM]	30	17
CN(Cc1c(F)cccc1Cl)c1ccc(S(=O)(=O)N2CCOCC2)cn1	-42%	27%[38.3 µM]	3.5µM*	?	?	7
O=C(CCN1C(=O)c2ccccc2C1=O)Nc1sc2c(c1C(=O)NCc1ccco1)CCCC2	-4%	-7%[38.3 µM]	-5%	-30%[46.1 µM]	-114*	7
OCc1cn(-c2ccccc2)nc1-c1ccc(-c2nn(-c3ccccc3)cc2CO)cc1	-12%	28µM*	16%	?	22	0
COc1cccc(Cn2c(=O)c(CCc3ccccc3)nc3cnc(N4CCN(C)CC4)nc32)c1	0%	15%	.	.	.	.
Cc1[nH]nc2ncc(C(=O)c3ccccc3O)cc12	20µM*	-2%[38.3 µM]	6.3µM*	-10%[46.1 µM]	8	2
Cn1c(=O)c(C(=O)COC(=O)c2cc(C(F)(F)F)nc3c(C(F)(F)F)cccc23)c(N)n(Cc2ccccc2)c1=O	-1%	-4%	.	.	.	.
Cc1ccccc1C(=O)Nc1cccc(C(=O)N/N=C/c2cc(Cl)cc([N+](=O)[O-])c2O)c1	-8%	-8%	2.8µM*	-6%	.	.
CCOC(=O)c1ccc2ncc(C(=O)OCC)c(Nc3ccc(C)c(Br)c3)c2c1	.	.	.	.	.	0
O=C(N/N=C/c1cc(Br)ccc1O)c1ccccc1Cl	.	-13%	4µM*	-39%	?	.
